About 2,000 (36%) of roughly 5,500 compounds were called active. Not shown: some 18% with an inconclusive outcome. Rule as the data show it: active = normalized growth mostly below about 0.91 (no sharp cut-off); inconclusive = no clear call, values can overlap the other calls; inactive = mostly above about 0.92. Some of the results follow.
Assay: chemical genetic growth profiling, strain panel (AID 1159580);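 also: tested at 20 µM; growth read once vehicle control cultures reached saturation at 30 °C; 1 = growth at the plate median or of vehicle wells; lower values mean less growth of the strain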
Settings: growth OD

Measured: normalized growth

C[C@]12CCC3c4ccc(O)cc4CCC3C1CCC2=O (stereo partly drawn)
inactive: S. cerevisiae deletion strains, locus YJR066W, strain TOR1, hits give low values 0.953 | S. cerevisiae deletion strains, locus YJR075W, strain HOC1, hits give low values 0.977 | S. cerevisiae deletion strains, locus YKL009W, strain mrt4, hits give low values 0.905 | S. cerevisiae deletion strains, locus YKL068W, hits give low values 1 | S. cerevisiae deletion strains, locus YKL085W, strain MDH1 (second series), hits give low values 1.02 | S. cerevisiae deletion strains, locus YKL085W, strain MDH1, hits give low values 1.02 | S. cerevisiae deletion strains, locus YKL160W, strain elf1, hits give low values 0.994 | S. cerevisiae deletion strains, locus YKR026C, strain gcn3, hits give low values 1.02 | S. cerevisiae deletion strains, locus YKR091W, strain srl3, hits give low values 1.02 | S. cerevisiae deletion strains, locus YLL001W, strain dnm1, hits give low values 1.05 | S. cerevisiae deletion strains, locus YLL026W, hits give low values 0.999 | S. cerevisiae deletion strains, locus YLL041C, strain sdh2, hits give low values 1.02 | S. cerevisiae deletion strains, locus YLR027C, strain aat2, hits give low values 0.973 | S. cerevisiae deletion strains, locus YLR058C, strain SHM2, hits give low values 0.97 | S. cerevisiae deletion strains, locus YLR102C, strain apc9, hits give low values 1 | S. cerevisiae deletion strains, locus YLR113W, strain HOG1, hits give low values 0.98 | S. cerevisiae deletion strains, locus YLR221C, strain rsa3, hits give low values 1 | S. cerevisiae deletion strains, locus YLR258W, strain gsy2, hits give low values 0.975 | S. cerevisiae deletion strains, locus YLR268W, strain sec22, hits give low values 0.976 | S. cerevisiae deletion strains, locus YLR330W, strain CHS5, hits give low values 1 | S. cerevisiae deletion strains, locus YLR342W, strain FKS1 (second series), hits give low values 0.882 | S. cerevisiae deletion strains, locus YLR342W, strain FKS1, hits give low values 1 | S. cerevisiae deletion strains, locus YLR357W, strain rsc2, hits give low values 1.04 | S. cerevisiae deletion strains, locus YLR370C, strain arc18, hits give low values 1.02 | S. cerevisiae deletion strains, locus YLR371W, strain rom2, hits give low values 1.02 | S. cerevisiae deletion strains, locus YLR384C, strain iki3, hits give low values 1.02 | S. cerevisiae deletion strains, locus YLR418C, strain cdc73, hits give low values 0.985 | S. cerevisiae deletion strains, locus YML016C, strain PPZ1, hits give low values 0.986 | S. cerevisiae deletion strains, locus YML032C, strain rad52, hits give low values 0.924 | S. cerevisiae deletion strains, locus YML120C, strain ndi1, hits give low values 1.03 | S. cerevisiae deletion strains, locus YML124C, strain tub3, hits give low values 1.02 | S. cerevisiae deletion strains, locus YMR058W, strain fet3, hits give low values 0.928 | S. cerevisiae deletion strains, locus YMR078C, strain ctf18, hits give low values 0.987 | S. cerevisiae deletion strains, locus YMR125W, strain sto1, hits give low values 1.06 | S. cerevisiae deletion strains, locus YMR129W, hits give low values 1.02 | S. cerevisiae deletion strains, locus YMR205C, strain PFK2, hits give low values 1.03 | S. cerevisiae deletion strains, locus YMR223W, strain ubp8, hits give low values 0.987 | S. cerevisiae deletion strains, locus YMR231W, strain pep5, hits give low values 0.993 | S. cerevisiae deletion strains, locus YMR307W, strain GAS1, hits give low values 0.797 | S. cerevisiae deletion strains, locus YNL067W, strain RPL9B, hits give low values 1 | S. cerevisiae deletion strains, locus YNL071W, strain lat1, hits give low values 0.937 | S. cerevisiae deletion strains, locus YNL183C, strain NPR1, hits give low values 0.936 | S. cerevisiae deletion strains, locus YNL209W, strain ssb2, hits give low values 1.02 | S. cerevisiae deletion strains, locus YNL233W, strain BNI4, hits give low values 0.976 | S. cerevisiae deletion strains, locus YNL248C, strain rpa49, hits give low values 0.956 | S. cerevisiae deletion strains, locus YNL250W, strain rad50, hits give low values 0.922 | S. cerevisiae deletion strains, locus YNL271C, strain bni1, hits give low values 0.966 | S. cerevisiae deletion strains, locus YNL307C, strain MCK1, hits give low values 0.96 | S. cerevisiae deletion strains, locus YNL322C, strain KRE1 (second series), hits give low values 1.05 | S. cerevisiae deletion strains, locus YNL322C, strain KRE1, hits give low values 1.01 | S. cerevisiae deletion strains, locus YNR049C, strain mso1, hits give low values 1.03 | S. cerevisiae deletion strains, locus YNR052C, strain pop2, hits give low values 0.917 | S. cerevisiae deletion strains, locus YOL006C, strain TOP1, hits give low values 0.838 | S. cerevisiae deletion strains, locus YOL012C, strain htz1 1.42 | S. cerevisiae deletion strains, locus YOL147C, strain pex11, hits give low values 1 | S. cerevisiae deletion strains, locus YOR001W, strain rrp6, hits give low values 0.946 | S. cerevisiae deletion strains, locus YOR061W, strain CKA2, hits give low values 0.969 | S. cerevisiae deletion strains, locus YOR069W, strain VPS5, hits give low values 1 | S. cerevisiae deletion strains, locus YOR070C, strain gyp1, hits give low values 0.997 | S. cerevisiae deletion strains, locus YOR080W, strain dia2, hits give low values 1.02 | S. cerevisiae deletion strains, locus YOR083W, strain WHI5, hits give low values 0.98 | S. cerevisiae deletion strains, locus YOR106W, strain vam3, hits give low values 1.02 | S. cerevisiae deletion strains, locus YOR136W, strain idh2, hits give low values 0.991 | S. cerevisiae deletion strains, locus YOR144C, strain elg1, hits give low values 0.999 | S. cerevisiae deletion strains, locus YOR231W, strain MKK1, hits give low values 0.969 | S. cerevisiae deletion strains, locus YOR265W, strain rbl2, hits give low values 1 | S. cerevisiae deletion strains, locus YOR270C, strain vph1, hits give low values 0.831 | S. cerevisiae deletion strains, locus YOR290C, strain snf2, hits give low values 0.941 | S. cerevisiae deletion strains, locus YOR316C, strain cot1, hits give low values 0.991 | S. cerevisiae deletion strains, locus YPL051W, strain arl3, hits give low values 0.934 | S. cerevisiae deletion strains, locus YPL055C, strain LGE1, hits give low values 0.863 | S. cerevisiae deletion strains, locus YPL078C, strain atp4, hits give low values 0.954 | S. cerevisiae deletion strains, locus YPL106C, strain sse1, hits give low values 1.03 | S. cerevisiae deletion strains, locus YPL240C, strain hsp82, hits give low values 1.01 | S. cerevisiae deletion strains, locus YPL256C, strain CLN2, hits give low values 1.02 | S. cerevisiae deletion strains, locus YPR119W, strain clb2, hits give low values 1 | S. cerevisiae deletion strains, locus YPR141C, strain kar3, hits give low values 1 | S. cerevisiae deletion strains, locus YPR163C, strain tif3, hits give low values 0.927 | S. cerevisiae deletion strains, locus YPR167C, strain met16, hits give low values 0.998 | S. cerevisiae deletion strains, strain wtn01, hits give low values 0.967 | S. cerevisiae strains, strain wild type, hits give low values 1
active: S. cerevisiae deletion strains, locus YKR001C, strain vps1, hits give low values 0.854 | S. cerevisiae deletion strains, locus YLR039C, strain RIC1, hits give low values 0.56 | S. cerevisiae deletion strains, locus YLR262C, strain YPT6 (second series), hits give low values 0.609 | S. cerevisiae deletion strains, locus YLR262C, strain YPT6, hits give low values 0.558 | S. cerevisiae deletion strains, locus YLR320W, strain mms22, hits give low values 0.873 | S. cerevisiae deletion strains, locus YNL298W, strain CLA4, hits give low values 0.902 | S. cerevisiae deletion strains, locus YOR184W, strain ser1, hits give low values 0.714

Reference: PubChem BioAssay AID1159580 (chemical genetic matrix, 2015)
